Bioassay records from PubChem.
Only some compounds are listed: those with a hit (about 3.7% of all), similar ones and a draw of the others.
RGS4 inh: human RGS4 inhibition; P49798; Transcreener GDP fluorescence polarization, RGS4-accelerated GTP hydrolysis; Potency, µM (titrated, usually from 114 µM), actives largely listed as inhibitors; 390,000 tested, 0.039% active; note: nearly all actives have a fitted effect of over 75% in size
Target sequence (P49798 whole entry, looked up): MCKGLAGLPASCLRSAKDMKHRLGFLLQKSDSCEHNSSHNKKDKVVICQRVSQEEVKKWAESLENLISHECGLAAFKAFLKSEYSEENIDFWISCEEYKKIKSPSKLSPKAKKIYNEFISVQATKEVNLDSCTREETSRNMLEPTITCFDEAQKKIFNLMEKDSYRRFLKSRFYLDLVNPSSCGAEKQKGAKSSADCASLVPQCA
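MLSMR compounds (23 nl, pin-transferred) preincubated 10 min at room temperature with a 500nM (2x) first reagent, then RGS4 at 900nM (2x) plus Transcreener GDP mix added; fluorescence polarization (620/688 nm) read before and after 90 min at 30 °C.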
B2AR arrestin: agonists driving beta-arrestin recruitment to human beta2-adrenergic receptor; P07550; beta-arrestin recruitment to beta2AR, cell-based reporter; Potency, µM (top dose mostly 46.1 µM), hits mostly activators; 330,000 tested, 0.02% active; AID 492947; note: nearly all actives have a fitted effect of over 65% in size
PTHR1 ag: PTHR1 (human) receptor agonism | HEK293 GP2 PTHR1 cells, GloSensor cAMP luminescence, 1 h | Potency, µM (highest dose often 115 µM), actives largely listed as activators | 410,000 tested, 0.075% active | AID 743266; note: nearly all actives have a fitted effect of over 55% in size
Target sequence (Q03431 whole entry, looked up): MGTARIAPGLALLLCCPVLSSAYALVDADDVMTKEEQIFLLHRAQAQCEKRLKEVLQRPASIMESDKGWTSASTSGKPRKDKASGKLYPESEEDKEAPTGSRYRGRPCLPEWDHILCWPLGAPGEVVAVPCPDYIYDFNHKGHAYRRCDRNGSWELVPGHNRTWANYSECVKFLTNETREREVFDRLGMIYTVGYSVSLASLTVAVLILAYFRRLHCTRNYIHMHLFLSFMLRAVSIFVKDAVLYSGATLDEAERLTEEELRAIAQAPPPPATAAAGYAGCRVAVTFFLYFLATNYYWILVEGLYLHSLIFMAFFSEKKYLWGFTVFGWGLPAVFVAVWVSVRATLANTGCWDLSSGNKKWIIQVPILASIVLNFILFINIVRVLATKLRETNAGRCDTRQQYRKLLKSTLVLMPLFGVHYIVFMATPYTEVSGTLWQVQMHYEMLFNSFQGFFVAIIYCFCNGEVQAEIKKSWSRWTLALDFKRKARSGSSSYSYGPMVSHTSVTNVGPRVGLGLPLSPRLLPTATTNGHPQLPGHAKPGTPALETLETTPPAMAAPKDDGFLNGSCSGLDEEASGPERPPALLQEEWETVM
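HEK-293-derived GP2 cells expressing PTHR1 and a GloSensor cAMP reporter, 3,000/well, plated overnight, given luciferin plus IBMX (each 0.5 mM as added) for 1 h at 37 °C, then compound for 1 h at 37 °C. Luminescence was read after 15 min at room temperature.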
D3 ag: agonists of human D3 dopamine receptor. D3R DiscoveRx beta-arrestin cells, luminescence, 90 min. max activation, %. 410,000 tested, 0.58% active. AID 652048; in the data active = max activation above about 30%
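Agonist mode: compounds and dopamine controls were applied to plated cells for 90 min at 37 degrees C after an overnight attachment at 1500 cells/well. Luminescent read-out followed 30 - 60 minutes at room temperature with DiscoveRx detection reagent.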
DRD3 antagonist: antagonists of human D3 dopamine receptor; D3R cells, DiscoveRx beta-arrestin luminescence, antagonist mode; hits give low values; max response, negative = inhibition, %; 360,000 tested, 2.5% active; AID 652054; in the data active = max response below about -50%; inconclusive = no clear call, values can overlap the other calls
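Cells expressing the human receptor were seeded at 1500 cells/well, incubated overnight at 37 degrees C in 5% CO2, then exposed to library compounds with dopamine controls for 90 minutes at 37 degrees C before luminescent detection.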
BRCA1 expr act: increases BRCA1 expression | MCF7-BRCA1-FFLuc reporter, luminescence, 48 h; response scale: scaled: vehicle 0%, 10 µM genistein 100% | Potency, µM (titrated, usually from 46.1 µM), actives largely listed as activators | 380,000 tested, 1.1% active | AID 624202; note: nearly all actives have a fitted effect of over 80% in size
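Activators of BRCA1 expression were detected as increased firefly luciferase luminescence in engineered MCF7 cells after 48 h compound incubation. Signals were scaled to genistein 10 microM as full activation.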
Large screens that a line does not name were inactive; ! = a repeat was not active. Unless noted, calls come from the whole dose curve; as a rule, active = well fitted curve in the direction sought with a large enough effect; inconclusive = small, poorly fitted or top-dose-only effect, or another doubt; inactive = no such curve, though single readings can be large; an effect the other way counts as inactive or inconclusive.

COc1ccc(S(=O)(=O)N(C)C[C@H]2Oc3c(NC(=O)Cc4ccccc4)cccc3C(=O)N([C@H](C)CO)C[C@@H]2C)cc1	none
CC(=O)NCCc1nc2cc(NC(=O)c3ccc([N+](=O)[O-])cc3)ccc2n1C	BRCA1 expr act 6.3µM
CCc1ccc(CNC(=O)Cn2nc(C)n3c(cc4cc(C)ccc43)c2=O)cc1	none (no result: B2AR arrestin, DRD3 antagonist, BRCA1 expr act)
COc1ccccc1N1CCN(C(c2cc3ccc(C)cc3[nH]c2=O)c2nnnn2C2CCCC2)CC1 (stereo unspecified)	DRD3 antagonist -70
CC(C)NC(=O)CSc1nnc(C2CC2)n1-c1ccccc1	DRD3 antagonist -51
CCOC(=O)c1c(NC(=O)CSc2nnc3c(n2)[nH]c2ccc(F)cc23)sc(C(C)=O)c1C	none
Cc1ccc(-n2c(=O)c3c(C)c(C(=O)N(C)C)sc3n(CC(=O)C(C)(C)C)c2=O)cc1C	none (no result: B2AR arrestin, DRD3 antagonist, BRCA1 expr act)
COc1ccc(-c2coc3cc(O)ccc3c2=O)cc1O	BRCA1 expr act 13µM
COc1ccc(C(=O)NCCCN=C2NS(=O)(=O)c3ccccc32)cc1	DRD3 antagonist -75.1
COCCn1c(C)cc(C(=O)CN2C(=O)NC3(CCCCCC3)C2=O)c1C	BRCA1 expr act 5.6µM
CCCc1ccc(C(=O)N2CCN(c3ccccc3OCC)CC2)cc1	none
CCOC(=O)C1CCCN(C(=O)Cn2ncc3c4ccccc4n(Cc4ccc(F)cc4)c3c2=O)C1 (stereo unspecified)	none (no result: B2AR arrestin, DRD3 antagonist, BRCA1 expr act)
Cc1ccc(OCC(=O)Nc2ccc(Cl)cc2)c([N+](=O)[O-])n1	BRCA1 expr act 11µM
COc1cccc(OCc2cc(C(=O)NCCc3cccc(C)n3)no2)c1	none
CN1CCCC1CCNc1ccc2c(=O)c3ccccc3oc2c1 (stereo unspecified)	BRCA1 expr act 13µM
COc1ccccc1N1CCN(Cc2cccs2)CC1	DRD3 antagonist -82
COc1cc(NC(=O)c2cccc3c(-c4cnn(C)c4)coc23)cc(OC)c1OC	none (no result: RGS4 inh, B2AR arrestin)
Cc1cc(C)nc(N2CCC(C(=O)N3CCN(c4cc(Cl)ccc4C)CC3)CC2)n1	D3 ag 65
N#C/C(=C(/O)CN1CCN(c2ccccc2F)CC1)c1nc(-c2ccc(Cl)cc2)cs1	none
O=C(CCN1CCc2ccccc2C1)c1ccc2c(c1)OCCO2	RGS4 inh inconclusive, DRD3 antagonist -88
CC(=O)Nc1ccc(OC(C)=O)cc1	none (no result: RGS4 inh, B2AR arrestin, PTHR1 ag, DRD3 antagonist, BRCA1 expr act)
CSc1nnc2c(n1)OC(c1cccc(O)c1Cl)Nc1ccccc1-2 (stereo unspecified)	none (no result: B2AR arrestin, DRD3 antagonist, BRCA1 expr act)
CN=c1scc(-c2ccccc2F)n1/N=C/c1ccc(O)c(O)c1O	D3 ag 107
Cc1cc(C)n(-c2nc(NC(C)(C)C)nc(NC(C)(C)C)n2)n1	B2AR arrestin inconclusive, DRD3 antagonist -62
Cc1ccc(C)c(OCc2cc(C(=O)N3CCC(N4CCCC(O)C4)CC3)no2)c1 (stereo unspecified)	none
c1ccc(-c2noc(CC3CCCCC3)n2)nc1	BRCA1 expr act 7.1µM
Cc1cc(C)c2oc(C(=O)NCc3ccccc3)cc(=O)c2c1	none
Cc1cc(NC(=O)c2cc(C)on2)no1	none
Cc1ccc(Nc2nc(N)nc(CSc3nc4ccccc4s3)n2)cc1	PTHR1 ag inconclusive, D3 ag 45.2!
Cc1ccc2c(c1)N(C(=O)CCC(=O)NCc1cccs1)CC(C)O2 (stereo unspecified)	none (no result: B2AR arrestin, DRD3 antagonist, BRCA1 expr act)
CCc1ccc2oc(-c3cc(NC(=O)c4cccnc4)cc(C)c3O)nc2c1	none (no result: B2AR arrestin, DRD3 antagonist)
CCN1CCC[C@H]1CNC(=O)c1cc(S(N)(=O)=O)ccc1OC	none (no result: PTHR1 ag, D3 ag, DRD3 antagonist, BRCA1 expr act)
COc1ccccc1NC(=O)c1ccc2[nH]c(C)cc(=O)c2c1	none (no result: B2AR arrestin, DRD3 antagonist, BRCA1 expr act)
CN(C)CCNC(=O)/C=C/c1cn(-c2ccccc2)nc1-c1cc2ccccc2oc1=O	none
CC(=O)N(C1CC(C)C(C#N)(C#N)C1(C#N)C#N)N(C)C (stereo unspecified)	RGS4 inh inconclusive, DRD3 antagonist -71
CCOC(=O)/C(=C/C1=CC(=C/N(C)C)/C(=O)O1)C(C)=O	D3 ag 30
c1coc(-c2nnc3sc(Cc4cccs4)nn23)c1	RGS4 inh inconclusive
O=C(N/N=C/c1cc(Br)cs1)c1c[nH]c2ccccc12	DRD3 antagonist inconclusive
CCn1c(=O)[nH]c2ccccc2c1=O	DRD3 antagonist -56.3
CC(C)(C)c1ccc(S(=O)(=O)N(CCCN2CCOCC2)Cc2cccs2)cc1	DRD3 antagonist -67
C=C(C)C1Cc2cc3ccc(=O)oc3cc2O1 (stereo unspecified)	BRCA1 expr act 10µM
Cc1ccccc1NC(=O)c1ocnc1C	none
COc1cc(OC)c(NC(=O)C(C)n2nc(-c3ccc(C)c(C)c3)ccc2=O)cc1Cl (stereo unspecified)	none (no result: B2AR arrestin, DRD3 antagonist, BRCA1 expr act)
CN1CCN(c2ccc(NC(=O)CN3CCOCC3)cc2F)CC1	none
CC1(C)C(\C=C/C=C\C=C/C=C2/N(CCCCS(=O)(=O)O)c3ccc4ccccc4c3C2(C)C)=[N+](CCCCS(=O)(=O)[O-])c2ccc3ccccc3c21	none (no result: RGS4 inh, B2AR arrestin, PTHR1 ag, DRD3 antagonist, BRCA1 expr act)
COc1ccc(C(CNC(=O)COc2ccccc2)N2CCOCC2)cc1 (stereo unspecified)	none
O=C(NCCN1CCc2ccccc2C1)C1CCN(S(=O)(=O)N2CCCCC2)CC1	DRD3 antagonist -66
CC(C)C(=O)Nc1nc(-c2ccc([N+](=O)[O-])cc2)cs1	BRCA1 expr act inconclusive
O=C(Oc1ccc(NC2=C(Cl)C(=O)c3ccccc3C2=O)cc1)c1ccc([N+](=O)[O-])cc1	none
Cn1cc(S(=O)(=O)c2ccccc2)c(=O)c2cc(F)c(N3CCN(c4ccccc4)CC3)cc21	none (no result: B2AR arrestin, DRD3 antagonist, BRCA1 expr act)
O[C@@H](CNC[C@H](O)[C@H]1CCc2cc(F)ccc2O1)[C@@H]1CCc2cc(F)ccc2O1	none (no result: RGS4 inh, B2AR arrestin, PTHR1 ag, DRD3 antagonist, BRCA1 expr act)
CC1CCC(NC(=O)C2CCN(C(=O)Nc3ccccc3)CC2)CC1 (stereo unspecified)	none
Cc1ccccc1NC(=O)CN1CCc2ccccc2C1	DRD3 antagonist inconclusive
COc1ccc(C[C@H]2CN3C(=NC[C@H]3C)N2CCNC(=O)c2ccc(C)c(Br)c2)cc1	DRD3 antagonist -57.2
CC1=NN(c2nc(-c3ccccc3)cs2)C(=O)C1	none
CSc1nc(NCC(C)C)c2c3c(sc2n1)CN(C)CC3	PTHR1 ag inconclusive, DRD3 antagonist -72
Cc1ccc(NC(=O)N2CCc3ccccc3C2)cc1C	BRCA1 expr act 10µM
O=C(c1ccc2c3c(cccc13)CC2)C1CCCN(Cc2ccncc2)C1 (stereo unspecified)	DRD3 antagonist -53
COCCNCCCCSc1ccc(Cl)cc1	DRD3 antagonist -59
COc1ccccc1NS(=O)(=O)c1cc(C(=O)NC2CCN(Cc3ccccc3)CC2)ccc1C	DRD3 antagonist -92 (no result: B2AR arrestin)
CCOC(=O)C1=C(COC(=O)CCOc2ccccc2C)NC(=O)NC1C (stereo unspecified)	RGS4 inh inconclusive, DRD3 antagonist -65
